In PubChem BioAssay (EPA / NIEHS):
Records with an inconclusive call do not appear. Active and inactive are the calls of the source. The calls were made as follows, unless noted: active = hit-call score of the fitted dose curve at least 0.9, where 1 is the maximum; inactive = score below 0.9.

Experiments:
[1] = read-out: Macrophage colony-stimulating factor (MCSF), CSF1 (gene 1435); assay: BSK_LPS_MCSF: BioMAP Diversity Plus: LPS Assay for Macrophage colony-stimulating factor (MCSF) Biomarker Activity (AID 2283083); details: primary human HUVEC with PBMC; actives raise or lower the signal
How it was run: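 HUVEC–PBMC co-culture, M-CSF measured by ELISA 24 h after chemical dosing. Fitted in both directions relative to DMSO as negative control; overt cytotoxicity assessed by SRB total-protein staining in parallel cultures.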

[2] = read-out: Tissue Factor, F3 (gene 2152); assay: BSK_LPS_TissueFactor: BioMAP Diversity Plus: LPS Assay for Tissue Factor Biomarker Activity (AID 2283084); details: primary human HUVEC with PBMC; actives raise or lower the signal
How it was run: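 Human umbilical vein endothelial cells co-cultured with PBMC were dosed with compound. Cell-surface CD142 was measured by ELISA 24 h later. Activity was fitted bidirectionally against DMSO, with SRB total-protein staining in parallel cultures for cytotoxicity.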

[3] = read-out: Tumor necrosis factor (Homo sapiens) (UniProt P01375); assay: BSK_LPS_TNFa: BioMAP Diversity Plus: LPS Assay for Tumour Necrosis Factor alpha (TNFa) Biomarker Activity (AID 2283085); details: primary human HUVEC with PBMC; actives raise or lower the signal
How it was run: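 Primary human vascular co-culture of HUVEC and PBMC; TNFa ELISA 24 h after treatment, analysed as increase or decrease relative to DMSO control.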

[4] = read-out: Vascular cell adhesion molecule 1 (VCAM1), VCAM1 (gene 7412); assay: BSK_LPS_VCAM1: BioMAP Diversity Plus: LPS Assay for Vascular cell adhesion molecule 1 (VCAM1) Biomarker Activity (AID 2283086); details: primary human HUVEC with PBMC; actives raise or lower the signal
How it was run: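 Primary human vascular co-culture (umbilical vein endothelium plus PBMC) stimulated with LPS received chemical; 24 h later VCAM-1 was read by ELISA. Overt cytotoxicity was assessed by sulforhodamine B staining of parallel cultures at the same time point.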

[5] = read-out: CD38, CD38 (gene 952); assay: BSK_SAg_CD38: BioMAP Diversity Plus: SAg Assay for CD38 Biomarker Activity (AID 2283087); details: primary human HUVEC with PBMC; actives raise or lower the signal
How it was run: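 Fluorescence ELISA of cell-surface CD38 served as the read-out, with either increase or decrease fitted against DMSO controls. Cells were a human umbilical vein endothelium plus PBMC co-culture under SEB/TSST-1 stimulation, measured 24 h after dosing.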

[6] = read-out: CD40, CD40 (gene 958); assay: BSK_SAg_CD40: BioMAP Diversity Plus: SAg Assay for CD40 Biomarker Activity (AID 2283088); details: primary human HUVEC with PBMC; actives raise or lower the signal
How it was run: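 HUVEC plus PBMC co-culture, superantigen-activated, with CD40 read by ELISA 24 h after dosing. Curves fitted in both directions against DMSO. Overt cytotoxicity checked by parallel SRB total-protein staining.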

[7] = read-out: CD69, CD69 (gene 969); assay: BSK_SAg_CD69: BioMAP Diversity Plus: SAg Assay for CD69 Biomarker Activity (AID 2283089); details: primary human HUVEC with PBMC; actives raise or lower the signal;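 as to AC50: cell surface CD69 protein quantified by ELISA with fluorescence detection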
How it was run: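 HUVEC co-cultured with PBMC were dosed with chemical, and CD69 was measured by ELISA with fluorescence read-out 24 h later. Bidirectional curve fitting used DMSO as negative control and activity baseline.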

[8] = read-out: Monocyte Chemoattractant Protein-1 (MCP1), CCL2 (gene 6347); assay: BSK_SAg_MCP1: BioMAP Diversity Plus: SAg Assay for Monocyte Chemoattractant Protein-1 (MCP1) Biomarker Activity (AID 2283090); details: primary human HUVEC with PBMC; actives raise or lower the signal
How it was run: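 MCP-1 levels in the endothelial–PBMC SAg co-culture were quantified by ELISA at 24 h post-dosing; both increases and decreases versus DMSO scored. Cytotoxicity monitored by SRB total protein in parallel cultures.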

[9] = read-out: E-selectin (Homo sapiens) (UniProt P16581); assay: BSK_SAg_Eselectin: BioMAP Diversity Plus: SAg Assay for Eselectin Biomarker Activity (AID 2283091); details: primary human HUVEC with PBMC; actives raise or lower the signal
How it was run: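 Human umbilical vein endothelial cells co-cultured with peripheral blood mononuclear cells, SAg system. E-selectin is measured by ELISA 24 h after dosing and fitted bidirectionally against DMSO. Cytotoxicity is checked by SRB staining of parallel cultures.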

[10] = read-out: Monokine induced gamma interferon (MIG), CXCL9 (gene 4283); assay: BSK_SAg_MIG: BioMAP Diversity Plus: SAg Assay for Monokine induced gamma interferon (MIG) Biomarker Activity (AID 2283092); details: primary human HUVEC with PBMC; actives raise or lower the signal
How it was run: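 HUVEC plus human PBMC co-culture, chemicals dosed and MIG (CXCL9) quantified by ELISA at 24 h. Bidirectional curve fitting against DMSO as negative control and baseline, so both gain and loss of signal count as activity.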

[11] = BSK_SAg_PBMCCytotoxicity: PBMC Cytotoxicity Assessment in the BioMAP Diversity Plus: SAg Assay (AID 2283093); details: primary human HUVEC with PBMC;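 also: PBMC viability measured as Alamar Blue reduction fluorescence at 546/580 nm; fitted both ways against DMSO so a hit may be loss or gain of signal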;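 as to AC50: PBMC superantigen activated with SEB plus TSST-1 one hour after compound addition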
How it was run: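 Human umbilical vein endothelial cells co-cultured with PBMC; PBMC (75,000/well) pre-treated with compound 1 h, then activated with SEB and TSST-1 (20 ng/mL final each) for 90 h. Alamar Blue added 6 h, fluorescence 546/580 nm; bidirectional fit versus DMSO.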

[12] = read-out: Interleukin-8 (IL8), CXCL8 (gene 3576); assay: BSK_SAg_IL8: BioMAP Diversity Plus: SAg Assay for Interleukin-8 (IL8) Biomarker Activity (AID 2283094); details: primary human HUVEC with PBMC; actives raise or lower the signal
How it was run: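 In this co-culture of human umbilical vein endothelium with peripheral blood mononuclear cells, IL-8 is assayed by ELISA at 24 h. DMSO serves as baseline for bidirectional curve fitting.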

[13] = BSK_SAg_Proliferation: Cell Proliferation Assessment in the BioMAP Diversity Plus: SAg Assay (AID 2283095); details: primary human HUVEC with PBMC;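 also: relative cell number as total protein by SRB absorbance in sub-confluent culture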
How it was run: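 Readout is SRB-stained protein (560 nm) in a primary human HUVEC and PBMC co-culture; sub-confluent cultures are read at 96 h. Activity is fitted bidirectionally using DMSO as baseline.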

[14] = BSK_SAg_SRB: Viability Assessment in the BioMAP Diversity Plus: SAg Assay (AID 2283096); details: primary human HUVEC with PBMC;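 also: cells read one day after compound addition; hits may be either gain or loss of signal compared with DMSO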
How it was run: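 Endothelial/PBMC primary human co-culture; compound 24 h; fix 10% TCA, stain 0.1% SRB, A560; protein content as cytotoxicity proxy; bidirectional curve fit, DMSO = baseline.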

[15] = BSK_LPS_PGE2: BioMAP Diversity Plus: LPS Assay for Prostaglandin E2 (PGE2) Biomarker Activity (AID 2283082); details: primary human HUVEC with PBMC; actives raise or lower the signal;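 as to AC50: secreted prostaglandin E2 measured by ELISA in LPS-stimulated co-culture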
How it was run: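 Endpoint derived from bidirectional curve fitting versus DMSO of ELISA-measured PGE2 in LPS-stimulated human primary vascular co-culture (HUVEC with PBMC) harvested at 24 h.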

[16] = target: human CYP19A1, CYP19A1 (gene 1588) (UniProt P11511); assay: NVS_ADME_hCYP19A1: NovaScreen (NVS) CYP450-related Enzyme Activity (ADME) Assay for human CYP19A1 (AID 2283098; active = hit-call score of the fitted dose curve at least 0.9, where 1 is the maximum)
human CYP19A1, CYP19A1 (gene 1588), sequence (P11511 whole entry, looked up): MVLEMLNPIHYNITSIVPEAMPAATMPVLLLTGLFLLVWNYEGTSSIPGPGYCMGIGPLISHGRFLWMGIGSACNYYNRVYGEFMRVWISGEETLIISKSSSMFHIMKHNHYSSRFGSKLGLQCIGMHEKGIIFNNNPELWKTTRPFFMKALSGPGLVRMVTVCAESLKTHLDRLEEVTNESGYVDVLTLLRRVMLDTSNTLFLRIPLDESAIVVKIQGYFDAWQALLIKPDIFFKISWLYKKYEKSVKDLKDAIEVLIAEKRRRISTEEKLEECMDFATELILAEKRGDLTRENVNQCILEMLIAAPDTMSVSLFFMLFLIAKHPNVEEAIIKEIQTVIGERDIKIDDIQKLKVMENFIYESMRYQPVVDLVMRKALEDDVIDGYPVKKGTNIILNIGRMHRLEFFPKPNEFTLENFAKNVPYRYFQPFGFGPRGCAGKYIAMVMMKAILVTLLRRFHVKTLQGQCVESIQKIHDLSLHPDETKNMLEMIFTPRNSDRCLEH
How it was run: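 Cell-free enzyme assay with recombinant protein and a specific fluorogenic substrate, read by fluorescence intensity 0.5 h after dosing. Primary screen ran in duplicate at 10 uM; actives were retested in concentration series. Loss of signal versus acetonitrile baseline.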

Tumor necrosis factor (Homo sapiens), sequence (P01375 whole entry, looked up): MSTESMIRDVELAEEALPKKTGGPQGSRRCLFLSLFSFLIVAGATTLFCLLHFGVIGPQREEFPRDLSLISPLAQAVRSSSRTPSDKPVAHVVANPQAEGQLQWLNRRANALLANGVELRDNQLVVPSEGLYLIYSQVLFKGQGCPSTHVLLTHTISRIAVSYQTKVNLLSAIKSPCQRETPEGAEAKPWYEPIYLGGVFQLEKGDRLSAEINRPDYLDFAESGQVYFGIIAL
E-selectin (Homo sapiens), sequence (P16581 whole entry, looked up): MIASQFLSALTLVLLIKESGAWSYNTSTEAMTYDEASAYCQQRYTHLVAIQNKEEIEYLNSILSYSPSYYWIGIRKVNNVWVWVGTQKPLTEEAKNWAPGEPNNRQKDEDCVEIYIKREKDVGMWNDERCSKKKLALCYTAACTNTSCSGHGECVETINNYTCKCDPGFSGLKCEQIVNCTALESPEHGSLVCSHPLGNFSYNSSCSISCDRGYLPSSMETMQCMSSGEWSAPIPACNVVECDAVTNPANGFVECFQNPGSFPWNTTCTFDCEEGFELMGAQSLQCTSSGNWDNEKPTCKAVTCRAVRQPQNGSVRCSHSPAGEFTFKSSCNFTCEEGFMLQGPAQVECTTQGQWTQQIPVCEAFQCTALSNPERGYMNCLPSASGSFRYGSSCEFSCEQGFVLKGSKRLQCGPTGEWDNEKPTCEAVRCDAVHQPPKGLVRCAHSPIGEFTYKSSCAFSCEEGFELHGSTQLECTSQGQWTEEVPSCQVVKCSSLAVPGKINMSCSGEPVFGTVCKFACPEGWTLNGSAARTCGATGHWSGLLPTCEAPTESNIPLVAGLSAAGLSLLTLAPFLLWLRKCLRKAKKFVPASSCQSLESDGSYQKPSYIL

Q: For C1CCC(SSC2CCCCC2)CC1, which outcome [1] is on record?
A: inactive

Q: And the outcome [2]?
A: inactive

Q: What about the AC50 [3] of the same molecule?
A: 32.5 µM (active)

Q: And the AC50 [4]?
A: 20 µM (active)

Q: What about the AC50 [5] of the same molecule?
A: 20 µM (active)

Q: What about the AC50 [6] of the same molecule?
A: 27 µM (active)

Q: What about the AC50 [7] of the same molecule?
A: 20 µM (active)

Q: And the outcome [8]?
A: inactive

Q: And the AC50 [9]?
A: 32.7 µM (active)

Q: And the outcome [10]?
A: inactive

Q: And the AC50 [11]?
A: 16.1 µM (active)

Q: And the outcome [12]?
A: inactive

Q: And the AC50 [13]?
A: 15 µM (active)

Q: And the outcome [14]?
A: inactive

Q: For Cc1cccc([N+](=O)[O-])c1C, which outcome [1] is on record?
A: inactive

Q: And the outcome [2]?
A: inactive

Q: What about the outcome [3] of the same molecule?
A: inactive

Q: And the outcome [4]?
A: inactive

Q: What about the outcome [5] of the same molecule?
A: inactive

Q: What about the outcome [6] of the same molecule?
A: inactive

Q: And the outcome [7]?
A: inactive

Q: And the outcome [8]?
A: inactive

Q: And the outcome [9]?
A: inactive

Q: And the outcome [10]?
A: inactive

Q: What about the outcome [11] of the same molecule?
A: inactive

Q: And the outcome [12]?
A: inactive

Q: And the outcome [13]?
A: inactive

Q: What about the outcome [14] of the same molecule?
A: inactive

Q: For C[Si]1(C)O[Si](C)(C)O[Si](C)(C)O[Si](C)(C)O1, which outcome [15] is on record?
A: inactive

Q: What about the outcome [1] of the same molecule?
A: inactive

Q: And the outcome [2]?
A: inactive

Q: What about the outcome [3] of the same molecule?
A: inactive

Q: What about the outcome [4] of the same molecule?
A: inactive

Q: What about the outcome [5] of the same molecule?
A: inactive

Q: What about the outcome [6] of the same molecule?
A: inactive

Q: What about the outcome [7] of the same molecule?
A: inactive

Q: And the outcome [8]?
A: inactive

Q: And the outcome [9]?
A: inactive

Q: What about the outcome [11] of the same molecule?
A: inactive

Q: What about the outcome [12] of the same molecule?
A: inactive

Q: What about the outcome [13] of the same molecule?
A: inactive

Q: What about the outcome [14] of the same molecule?
A: inactive

Q: What does the source list for COC(=O)c1ccc(O)cc1?
A: AC50 [15]: 1.34 µM (active); outcome [1]: inactive; outcome [2]: inactive; outcome [3]: inactive; outcome [4]: inactive; outcome [5]: inactive; outcome [6]: inactive; outcome [7]: inactive; outcome [8]: inactive; outcome [9]: inactive; outcome [11]: inactive; outcome [12]: inactive; outcome [13]: inactive; outcome [14]: inactive

Q: With CN1CCN(Cc2cc(-c3ccc4[nH]c(=O)oc4c3)co2)[C@@H](c2ccc(F)cc2)C1 as the molecule, how does the outcome [15] read?
A: inactive

Q: And the outcome [1]?
A: inactive

Q: What about the outcome [2] of the same molecule?
A: inactive

Q: What about the outcome [3] of the same molecule?
A: inactive

Q: What about the AC50 [5] of the same molecule?
A: 31.5 µM (active)

Q: And the AC50 [6]?
A: 26.8 µM (active)

Q: What about the AC50 [7] of the same molecule?
A: 17.6 µM (active)

Q: What about the AC50 [8] of the same molecule?
A: 11.5 µM (active)

Q: What about the AC50 [9] of the same molecule?
A: 11.2 µM (active)

Q: And the AC50 [11]?
A: 28.1 µM (active)

Q: And the AC50 [12]?
A: 9.71 µM (active)

Q: What about the AC50 [13] of the same molecule?
A: 30.7 µM (active)

Q: And the outcome [14]?
A: inactive

Q: Which results are given for COCCOCCOC?
A: outcome [1]: inactive; outcome [2]: inactive; outcome [3]: inactive; outcome [4]: inactive; outcome [5]: inactive; outcome [6]: inactive; outcome [7]: inactive; outcome [8]: inactive; outcome [9]: inactive; outcome [10]: inactive; outcome [11]: inactive; outcome [12]: inactive; outcome [13]: inactive; outcome [14]: inactive

Q: With O=C(OCCCCCOC(=O)c1ccccc1)c1ccccc1 as the molecule, how does the outcome [1] read?
A: inactive

Q: What about the outcome [2] of the same molecule?
A: inactive

Q: What about the AC50 [3] of the same molecule?
A: 12.7 µM (active)

Q: What about the outcome [4] of the same molecule?
A: inactive

Q: What about the outcome [5] of the same molecule?
A: inactive

Q: And the outcome [6]?
A: inactive

Q: What about the outcome [7] of the same molecule?
A: inactive

Q: And the outcome [8]?
A: inactive

Q: What about the outcome [9] of the same molecule?
A: inactive

Q: What about the outcome [10] of the same molecule?
A: inactive

Q: And the outcome [11]?
A: inactive

Q: What about the outcome [12] of the same molecule?
A: inactive

Q: What about the outcome [13] of the same molecule?
A: inactive

Q: What about the outcome [14] of the same molecule?
A: inactive

Q: With CCCCCCCCCCCC(=O)OC as the molecule, how does the outcome [1] read?
A: inactive

Q: And the outcome [2]?
A: inactive

Q: What about the outcome [3] of the same molecule?
A: inactive

Q: What about the outcome [4] of the same molecule?
A: inactive

Q: And the outcome [5]?
A: inactive

Q: And the outcome [6]?
A: inactive

Q: And the outcome [7]?
A: inactive

Q: And the outcome [8]?
A: inactive

Q: What about the outcome [9] of the same molecule?
A: inactive

Q: What about the AC50 [11] of the same molecule?
A: 20 µM (active)

Q: What about the outcome [12] of the same molecule?
A: inactive

Q: And the outcome [13]?
A: inactive

Q: What about the outcome [14] of the same molecule?
A: inactive

Q: What does the source list for Cc1nc(-c2ccc3c(c2)CCN(CCC2CCC(NC(=O)/C=C/c4ccc(F)cc4)CC2)CC3)no1 (centres undefined)?
A: AC50 [1]: 9.3 µM (active); outcome [2]: inactive; outcome [3]: inactive; AC50 [4]: 9.3 µM (active); AC50 [5]: 9.3 µM (active); AC50 [6]: 6.43 µM (active); outcome [7]: inactive; outcome [8]: inactive; outcome [9]: inactive; outcome [11]: inactive; outcome [12]: inactive; outcome [13]: inactive; outcome [14]: inactive; outcome [16]: inactive
